# Experimental data from PubChem BioAssay.
# “And” between values parts separate entries of the source, which are not always exact repeats. Equal entries are not always repeated. The source made the active and inactive calls. Unless noted, no stated cut-off is given here; in the data, active means nuclear beta-catenin stimulation mostly above about 4.2% (no sharp cut-off); inactive means mostly below about 10%.
# Key:
# [1] = stimulators of nuclear beta-catenin in C2C12, primary screen, imaging, WNT3A-conditioned medium, mouse C2C12, NPC library (AID 1117326); conditions: stronger effect = higher value
# [2] = stimulators of insulin release from INS-1E, primary screen, cell-based, 5 mM glucose, NPC library (AID 1117329;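 active means compound raises insulin release from rat beta cells at 5 mM glucose, no numeric limit stated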); conditions: rat INS-1E insulin secretion, at 10 µM, stronger effect = higher value
# [3] = growth inhibition of GSK3B-pretreated HCT116 cells – cell-based, CellTiter-Glo, 0.2 to 20 µM (AID 1117336;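 active means compounds lowering colon cancer cell viability after pretreatment blocking the GSK3B kinase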); conditions: HCT116 viability after GSK3B inhibitor, at 20 µM, stronger effect = higher value
# [4] = glucagon-like peptide 1 release enhancers, primary assay, NCI-H716 cell line, NPC library (AID 1117341;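 active means compound raises GLP1 secretion from the human gut endocrine cells, with no numeric limit stated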); conditions: NCI-H716 cells, at 10 µM, stronger effect = higher value
# [5] = HCT116 colon cancer cell growth inhibition, primary screen, CellTiter-Glo luminescence, NPC library (AID 1117342;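 active means compounds that lower survival of HCT116 colon cancer cells in the luminescence readout, no numeric limit stated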); conditions: at 20 µM (top of the series)
# [6] = CellTiter-Glo luminescent readout of SW480 viability loss, NPC library primary (AID 1117343;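 active means compounds that lower viability of the colon cancer cells in the luminescence readout, with no numeric limit stated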); conditions: CellTiter-Glo luminescence; at 20 µM (top of the series) unless noted
# [7] = decreased DLD-1 cellular survival, CellTiter-Glo luminescent readout, NPC compound collection, primary HTS (AID 1117346;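 active means compounds that lower survival of DLD-1 colon cancer cells in the luminescence readout, no cutoff given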); conditions: DLD-1 viability, CellTiter-Glo luminescence; at 20 µM (top of the series)
# [8] = differential killing of epithelial or mesenchymal cells, primary screen, imaging, PC-3E GFP, TEM4-18 mCherry, co-culture (AID 1345086;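 active means compounds killing one labelled cell type while sparing the other, by normalised counts and ratio limits, not self-fluorescent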;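 on all read-outs here: cells exposed to compound for 72 h before imaging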;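 on red/green cell ratio (normalised): normalised mesenchymal count divided by normalised epithelial count so high means epithelial killing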); conditions: imaging cell counts, at 1 µM; for red/green cell ratio (normalised): actives lie on both sides, counts scaled to control wells, 1 = unselective
# [9] = sensitizers of A549 cells to miR-34 induction, primary screen, imaging, A549 dox-inducible miR-34, nuclei and caspase counts (AID 1347080;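 active means compounds whose cell count with miR-34 switched on is under 0.7 times the count with it off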); conditions: A549 miR-34 inducible, Hoechst nuclei count, 48 h
# [10] = target: NAD(+) hydrolase SARM1 (Homo sapiens) (UniProt Q6SZW1); experiment: SARM1 TIR NADase inhibitors, cell lysate, NAD-Glo luminescence (AID 1508614;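 active means compound whose remaining NAD level is above about 45 nM, limit read from the data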); conditions: SAM-TIR HEK293T lysate NADase, at 1 µM, stronger effect = higher value
# Chain of NAD(+) hydrolase SARM1 (Homo sapiens) (Q6SZW1 whole entry, looked up): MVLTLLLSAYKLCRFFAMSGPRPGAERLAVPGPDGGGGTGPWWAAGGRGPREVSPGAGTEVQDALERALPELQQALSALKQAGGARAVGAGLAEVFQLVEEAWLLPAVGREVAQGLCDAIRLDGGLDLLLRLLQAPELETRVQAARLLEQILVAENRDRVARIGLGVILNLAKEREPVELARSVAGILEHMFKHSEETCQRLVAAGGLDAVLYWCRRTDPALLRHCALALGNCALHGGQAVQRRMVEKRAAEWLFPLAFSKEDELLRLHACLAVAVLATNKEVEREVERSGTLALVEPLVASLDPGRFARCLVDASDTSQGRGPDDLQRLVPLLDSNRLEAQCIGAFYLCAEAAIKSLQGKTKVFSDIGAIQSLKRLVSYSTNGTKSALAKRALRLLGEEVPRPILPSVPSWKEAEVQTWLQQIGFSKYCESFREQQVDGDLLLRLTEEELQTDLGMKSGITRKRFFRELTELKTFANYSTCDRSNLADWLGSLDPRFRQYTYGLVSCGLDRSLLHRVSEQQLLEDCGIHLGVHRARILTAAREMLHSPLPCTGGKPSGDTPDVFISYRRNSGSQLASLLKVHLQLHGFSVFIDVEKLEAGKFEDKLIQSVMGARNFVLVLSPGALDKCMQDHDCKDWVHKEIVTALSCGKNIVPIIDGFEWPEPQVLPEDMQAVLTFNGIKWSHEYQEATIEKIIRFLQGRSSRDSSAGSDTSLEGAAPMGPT
# [11] = inhibition of endothelial tube formation, primary screen, imaging, VEGF stimulated, CD31 staining, tube area, NPC library (AID 1117340;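 active means compound that reduces growth-factor-driven endothelial tube area in a mixed cell culture, no cutoff stated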); conditions: VEGF-stimulated ADSC/ECFC co-culture, at 10 µM, stronger effect = higher value
# [12] = target: Mitogen-activated protein kinase 7 (Homo sapiens) (UniProt Q13164); experiment: ERK5 transactivation activators in reporter cells, primary screen, cell-based, HTS (AID 1508626;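 active means luciferase signal above three times the same-plate solvent-only control wells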;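 further: luciferase driven by Gal4-ERK5 fusion binding five Gal4 sites before minimal TATA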); conditions: HeLa Gal4-ERK5 transactivation, 18 h, at 5 µM, stronger effect = higher value
# Chain of Mitogen-activated protein kinase 7 (Homo sapiens) (Q13164 whole entry, looked up, the tested form may be a part): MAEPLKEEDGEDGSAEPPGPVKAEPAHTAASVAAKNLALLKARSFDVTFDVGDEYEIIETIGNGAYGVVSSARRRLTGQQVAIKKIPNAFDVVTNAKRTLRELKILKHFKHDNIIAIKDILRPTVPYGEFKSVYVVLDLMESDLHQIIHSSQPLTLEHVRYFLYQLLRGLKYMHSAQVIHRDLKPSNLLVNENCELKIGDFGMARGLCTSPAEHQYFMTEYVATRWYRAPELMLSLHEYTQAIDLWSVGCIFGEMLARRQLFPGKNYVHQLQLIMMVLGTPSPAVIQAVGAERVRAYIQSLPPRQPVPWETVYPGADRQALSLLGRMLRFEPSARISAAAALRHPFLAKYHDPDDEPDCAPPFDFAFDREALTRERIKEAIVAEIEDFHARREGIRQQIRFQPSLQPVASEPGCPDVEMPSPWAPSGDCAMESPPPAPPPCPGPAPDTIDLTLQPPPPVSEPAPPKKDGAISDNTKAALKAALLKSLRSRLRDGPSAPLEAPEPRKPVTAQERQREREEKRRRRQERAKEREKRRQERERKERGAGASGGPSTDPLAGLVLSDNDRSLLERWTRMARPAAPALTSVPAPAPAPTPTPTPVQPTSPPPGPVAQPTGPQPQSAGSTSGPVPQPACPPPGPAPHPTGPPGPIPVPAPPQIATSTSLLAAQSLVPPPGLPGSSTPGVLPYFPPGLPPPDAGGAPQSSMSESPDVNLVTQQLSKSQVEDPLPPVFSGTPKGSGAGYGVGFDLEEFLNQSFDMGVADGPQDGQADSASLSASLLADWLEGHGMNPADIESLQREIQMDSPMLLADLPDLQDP
# [13] = target: 6-phosphogluconate dehydrogenase, decarboxylating (Homo sapiens) (UniProt P52209); experiment: 6PGD enzyme inhibitors, primary screen, biochemical, human, recombinant enzyme, NADPH absorbance (AID 1159550;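 active means at least 20% inhibition of 6-phosphogluconate dehydrogenase activity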); conditions: recombinant 6PGD, NADPH absorbance 341 nm; at 10 µM; stronger effect = higher value
# Chain of 6-phosphogluconate dehydrogenase, decarboxylating (Homo sapiens) (P52209 whole entry, looked up): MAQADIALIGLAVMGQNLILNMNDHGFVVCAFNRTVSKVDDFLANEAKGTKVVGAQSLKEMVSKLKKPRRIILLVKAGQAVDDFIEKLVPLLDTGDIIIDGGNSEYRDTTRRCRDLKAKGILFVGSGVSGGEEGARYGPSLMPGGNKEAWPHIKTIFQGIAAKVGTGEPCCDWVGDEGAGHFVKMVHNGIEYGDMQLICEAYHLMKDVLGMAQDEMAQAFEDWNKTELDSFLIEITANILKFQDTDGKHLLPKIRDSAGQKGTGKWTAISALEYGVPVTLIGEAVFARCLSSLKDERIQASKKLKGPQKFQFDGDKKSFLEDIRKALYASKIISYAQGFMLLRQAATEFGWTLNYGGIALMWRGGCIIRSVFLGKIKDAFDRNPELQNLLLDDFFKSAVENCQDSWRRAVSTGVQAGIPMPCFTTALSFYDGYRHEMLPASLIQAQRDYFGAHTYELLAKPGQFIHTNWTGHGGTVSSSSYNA
# [14] = hESC survival regulators, cell-based (AID 493140; call rule not given here;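 further: cells exposed to compounds for four days before counting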); conditions: human embryonic stem cell survival screen; stronger effect = higher value
# [15] = survival rescue of mitochondrial mutant cells in low glucose, primary screen, MELAS cybrids, Rieske KO mouse fibroblasts, CellTiter-Glo (AID 1508586;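 active means mean z-score across replicates of 1.96 or higher in either the MELAS or the Rieske mutant cell line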;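 further: z relative to plate mean and SD of compound and empty wells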)
# [16] = viability rescue of complex I mutant cybrids, primary screen, cell-based, galactose medium, ATP luminescence (AID 1645843;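 active means z-score of at least 1.8 in each of two replicates, scored against plate mean and spread of sample wells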;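 further: positive z means more ATP and so rescue of galactose-driven cybrid death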); conditions: complex I mutant cybrid cells, 72 h, stronger effect = higher value
# [17] = measured here: epithelial PC-3E GFP cell survival
# [18] = measured here: mesenchymal TEM4-18 mCherry cell survival
# [19] = stronger effect = lower value, cell number ratio, induced over uninduced
# [20] = measured here: relative caspase fold change +Dox/-Dox
# [21] = measured here: total cells with miR-34 induction, stronger effect = lower value
# [22] = measured here: total cells without miR-34 induction
# [23] = MELAS cybrid survival, CellTiter-Glo 48 h, stronger effect = higher value
# [24] = Rieske KO mouse fibroblast survival, CellTiter-Glo 72 h
smiles,measurement,setting,value
CCN(CC)C(=O)c1cccnc1,nuclear beta-catenin stimulation,[1]; at 10 µM,2.1% (inactive)
same,nuclear beta-catenin stimulation,"[1]; stimulation, at 2 µM",-1%
same,insulin secretion stimulation,[2],1.2% (inactive)
same,viability decrease,[3],6.1% (inactive)
same,GLP1 secretion stimulation,[4],1.6% (inactive)
same,inhibition of viability,[5],14.5% (inactive)
same,viability decrease (inhibition),[6],-1.1% (inactive)
same,viability decrease (inhibition),[7],6.2% (inactive)
same,red/green cell ratio (normalised),[8],1.14 (inactive)
same,normalised cell number,[8]; [17],0.99
same,normalised cell number,[8]; [18],1.13
same,fold change,[9]; [19],0.953 (inactive)
same,fold change,[9]; [20],0.829
same,cell count,[9]; [21],8700
same,cell count,[9]; [22],9130
same,remaining NAD,[10],10 nM (inactive)
CSc1ccc(/C=C2/C(C)=C(CC(=O)O)c3cc(F)ccc32)cc1,nuclear beta-catenin stimulation,[1]; at 10 µM,-1.4% (inactive)
same,nuclear beta-catenin stimulation,"[1]; stimulation, at 2 µM",-0.1%
same,insulin secretion stimulation,[2],1.85% (inactive)
same,GLP1 secretion stimulation,[4],9.9% (inactive)
N[C@H]1C(O)O[C@H](CO)[C@@H](O)[C@@H]1O (some centres undefined),nuclear beta-catenin stimulation,[1]; at 10 µM,-1% (inactive)
same,nuclear beta-catenin stimulation,"[1]; stimulation, at 2 µM",1.7%
same,insulin secretion stimulation,[2],1.4% (inactive)
same,viability decrease,[3],7.5% (inactive)
same,tube area decrease,[11],-12.1% (inactive)
same,GLP1 secretion stimulation,[4],-0.8% (inactive)
same,inhibition of viability,[5],-4.93% (inactive)
same,viability decrease (inhibition),[6],-42% (inactive)
same,viability decrease (inhibition),[7],-2.3% (inactive)
same,luciferase signal,[12],84 AU (inactive)
CC(=O)N(c1onc(C)c1C)S(=O)(=O)c1ccc(N)cc1,nuclear beta-catenin stimulation,[1]; at 10 µM,0.7% (inactive)
same,nuclear beta-catenin stimulation,"[1]; stimulation, at 2 µM",0.2%
same,insulin secretion stimulation,[2],-0.8% (inactive)
same,viability decrease,[3],-73.1% (inactive)
same,tube area decrease,[11],-1% (inactive)
same,GLP1 secretion stimulation,[4],-0.8% (inactive)
same,inhibition of viability,[5],-3.87% (inactive)
same,viability decrease (inhibition),[6],30.4% (inactive)
same,viability decrease (inhibition),[7],5.3% (inactive)
same,luciferase signal,[12],40 AU (inactive)
Cc1ccc(O)cc1,nuclear beta-catenin stimulation,[1]; at 10 µM,0.9% (inactive)
same,nuclear beta-catenin stimulation,"[1]; stimulation, at 2 µM",13.3%
same,viability decrease,[3],4.4% (inactive)
same,tube area decrease,[11],-11.8% (inactive)
same,inhibition of viability,[5],13.6% (inactive)
same,viability decrease (inhibition),[6],-6.4% (inactive)
same,viability decrease (inhibition),[7],-0.4% (inactive)
same,inhibition,[13],-1.83% (inactive)
same,red/green cell ratio (normalised),[8],1.31 (inactive)
same,normalised cell number,[8]; [17],1.05
same,normalised cell number,[8]; [18],1.37
same,fold change,[9]; [19],0.843 (inactive)
same,fold change,[9]; [20],3.01
same,cell count,[9]; [21],10700
same,cell count,[9]; [22],12700
CCCCCCCCCCCCCCCC(=O)OCC=C(C)C=CC=C(C)C=CC1=C(C)CCCC1(C)C,nuclear beta-catenin stimulation,[1]; at 10 µM,-1.5% (inactive)
same,nuclear beta-catenin stimulation,"[1]; stimulation, at 2 µM",-0.3%
same,insulin secretion stimulation,[2],1.2% (inactive)
same,GLP1 secretion stimulation,[4],2.7% (inactive)
Cc1cccc(Nc2cc(Cl)nc(SCC(=O)O)n2)c1C,survival,[14],88 (inactive)
same,nuclear beta-catenin stimulation,[1]; at 10 µM,-0.3% (inactive)
same,nuclear beta-catenin stimulation,"[1]; stimulation, at 2 µM",0.2%
same,insulin secretion stimulation,[2],-0.2% (inactive)
same,GLP1 secretion stimulation,[4],-3.8% (inactive)
same,z-score,[15]; [23],-0.392 (inactive)
same,z-score,[15]; [24],-0.362
same,z-score,[16],0.215 (inactive)
COc1ccc(/C=N/NC(=O)c2ccncc2)cc1OC,nuclear beta-catenin stimulation,[1]; at 10 µM,3.6% (inactive)
same,nuclear beta-catenin stimulation,"[1]; stimulation, at 2 µM",8%
same,viability decrease,[3],2.5% (inactive)
same,tube area decrease,[11],12.2% (inactive)
same,inhibition of viability,[5],11.9% (inactive)
same,viability decrease (inhibition),[6],-1% (inactive)
same,viability decrease (inhibition),[7],-0.1% (inactive)
Cc1c(O)cc2c(c1C)O[C@](C)(CCC[C@H](C)CCC[C@H](C)CCCC(C)C)CC2,nuclear beta-catenin stimulation,[1]; at 10 µM,0.3% (inactive)
same,nuclear beta-catenin stimulation,"[1]; stimulation, at 2 µM",-0.6%
same,insulin secretion stimulation,[2],0.7% (inactive)
same,GLP1 secretion stimulation,[4],9.2% (inactive)
NC(=O)C1(N2CCCCC2)CCN(CCCN2c3ccccc3CCc3ccc(Cl)cc32)CC1,nuclear beta-catenin stimulation,[1]; at 10 µM,1.5% (inactive)
same,nuclear beta-catenin stimulation,"[1]; stimulation, at 2 µM",12.3%
same,viability decrease,[3],99.5% (active)
same,tube area decrease,[11],109% (active)
same,inhibition of viability,[5],99.4% (active)
same,viability decrease (inhibition),[6],102% (active)
same,viability decrease (inhibition),[7],102% (active)
Cc1cccc(C)c1NC(=O)CC12CCCN1CCC2,nuclear beta-catenin stimulation,[1]; at 10 µM,4.2% (inactive)
same,nuclear beta-catenin stimulation,"[1]; stimulation, at 2 µM",1.3%
same,insulin secretion stimulation,[2],0.3% (inactive)
same,GLP1 secretion stimulation,[4],5% (inactive)
Cc1c(N)cccc1C(F)(F)F,nuclear beta-catenin stimulation,[1]; at 10 µM,0.9% (inactive)
same,nuclear beta-catenin stimulation,"[1]; stimulation, at 2 µM",5.4%
same,viability decrease,[3],2.8% (inactive)
same,tube area decrease,[11],5.6% (inactive)
same,inhibition of viability,[5],11.2% (inactive)
same,viability decrease (inhibition),[6],1.3% (inactive)
same,viability decrease (inhibition),[7],6.9% (inactive)
CCCCC(CC)COC(=O)CC(C(=O)OCC(CC)CCCC)S(=O)(=O)O (centres undefined),nuclear beta-catenin stimulation,[1]; at 10 µM,2.7% (inactive)
same,nuclear beta-catenin stimulation,"[1]; stimulation, at 2 µM",-0.9%
same,insulin secretion stimulation,[2],-1.3% (inactive)
same,GLP1 secretion stimulation,[4],84.6% (active)
same,red/green cell ratio (normalised),[8],0.91 (inactive)
same,normalised cell number,[8]; [17],0.99
same,normalised cell number,[8]; [18],0.9
same,fold change,[9]; [19],0.854 (inactive)
same,fold change,[9]; [20],1.07
same,cell count,[9]; [21],8120
same,cell count,[9]; [22],9510
same,remaining NAD,[10],10 nM (inactive)
CCC=CCC=CCC=CCCCCCCCC(=O)O,nuclear beta-catenin stimulation,[1]; at 10 µM,-0.2% (inactive)
same,nuclear beta-catenin stimulation,"[1]; stimulation, at 2 µM",0%
same,insulin secretion stimulation,[2],2.65% (inactive)
same,GLP1 secretion stimulation,[4],12.4% (inactive)
CCc1cccc(N(C)C(N)=Nc2cccc3ccccc23)c1,nuclear beta-catenin stimulation,[1]; at 10 µM,-1.6% (inactive)
same,nuclear beta-catenin stimulation,"[1]; stimulation, at 2 µM",-1.7%
same,insulin secretion stimulation,[2],60.2% (active)
same,GLP1 secretion stimulation,[4],1.6% (inactive)
same,fold change,[9]; [19],1.03 (inactive)
same,fold change,[9]; [20],1.33
same,cell count,[9]; [21],7210
same,cell count,[9]; [22],6970
same,z-score,[16],-1.44 (inactive)
O=C(OCc1ccccc1)c1cccnc1,nuclear beta-catenin stimulation,[1]; at 10 µM,-0.5% (inactive)
same,nuclear beta-catenin stimulation,"[1]; stimulation, at 2 µM",-2.3%
same,insulin secretion stimulation,[2],0.3% (inactive)
same,GLP1 secretion stimulation,[4],-1.9% (inactive)
CCC(C(=O)OCCOCCN(CC)CC)c1ccccc1 (centres undefined),nuclear beta-catenin stimulation,[1]; at 10 µM,1.3% (inactive)
same,nuclear beta-catenin stimulation,"[1]; stimulation, at 2 µM",-2.5%
same,insulin secretion stimulation,[2],5.45% (inactive)
same,GLP1 secretion stimulation,[4],7.5% (inactive)
CCC1Nc2cc(Cl)c(S(N)(=O)=O)cc2S(=O)(=O)N1 (centres undefined),nuclear beta-catenin stimulation,[1]; at 10 µM,-0.1% (inactive)
same,nuclear beta-catenin stimulation,"[1]; stimulation, at 2 µM",-1.8%
same,insulin secretion stimulation,[2],0.25% (inactive)
same,GLP1 secretion stimulation,[4],2% (inactive)
O=C(CCCN1CCC(O)(c2cccc(C(F)(F)F)c2)CC1)c1ccc(F)cc1,nuclear beta-catenin stimulation,[1]; at 10 µM,14.8% (inactive)
same,nuclear beta-catenin stimulation,"[1]; stimulation, at 2 µM",-1.1%
same,insulin secretion stimulation,[2],-0.35% (inactive)
same,GLP1 secretion stimulation,[4],5.6% (inactive)
same,fold change,[9]; [19],1.01 (inactive) and 0.873 (inactive)
same,fold change,[9]; [20],0.77 and 1.63
same,cell count,[9]; [21],10300 and 9050
same,cell count,[9]; [22],10200 and 10400
same,z-score,[15]; [23],-0.508 (inactive)
same,z-score,[15]; [24],-1.07
same,z-score,[16],-1 (inactive) and -0.885 (inactive)
